Reference: PubChem BioAssay AID624300 (Southern Research Specialized Biocontainment Screening …, 2012)
Screen size: about 2,400 compounds; about 360 (15%) were called active. Only a sample is shown. Measured potencies and affinities stand elsewhere. Unmarked numbers belong to inactive results.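 Rule for the calls: active = viability falls under 70% at one or more tested concentrations, taken as toxicity; inactive = viability stays over 70% at every dose.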

test: viability loss in HeLa cells – cytotoxicity control for MgcRacGAP inhibitor project, dose response (AID 624300); conditions: CellTiter-Glo luminescence, 24 h; series mostly up to 100 µM; viability: at the top concentration;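 note: 100% = median of untreated control wells on the same plate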

| Compound | viability [%] |
| --- | --- |
| O=C(O)c1cccc2cccc(-c3c4ccc(=O)c(O)c-4oc4c(O)c(O)ccc34)c12 | 97.2 |
| Cc1cc(=O)oc2c(O)c(O)ccc12 | 87.6 |
| CC(C(=O)NCC(=O)Nc1ccc(F)c(F)c1F)N1CCN(c2ccc(O)cc2)CC1 (configuration not stated) | 107 |
| Cc1cc(C(=O)c2cnc(/N=C/N(C)C)s2)cc(C)c1O | 94.2 |
| COc1cc(/C=N/NC(=O)C(=O)N2CCCC2)ccc1O | 103 |
| Oc1ccc(Br)cc1C=Nc1ccc2[nH]ncc2c1 | 90.4 |
| Oc1ccccc1/C=N/n1c(-c2ccccc2)n[nH]c1=S | 104 |
| O=[N+]([O-])c1cccc(/C=N/n2c(-c3cccnc3)n[nH]c2=S)c1 | 98.9 |
| CCN(c1ccccc1)S(=O)(=O)c1ccc(OC)c(NC(=O)CNCCc2ccccc2)c1 | 94.7 |
| CCOC(=O)CCNC(C)C1COc2ccccc2O1 (configuration not stated) | 102 |
| O=C(COC(=O)c1c2c(nc3ccccc13)/C(=C/c1ccco1)CC2)NC1CCCC1 | 89.1 |
| COC(C(=O)N/N=C(\C)CC(=O)Nc1ccc(N(C)C)cc1)c1ccccc1 (configuration not stated) | 106 |
| CC(C)c1ccc(NC(=O)CNCC(c2ccccc2)N(C)C)cc1 (configuration not stated) | 98.1 |
| COc1cc(N=Nc2c(C)n(C)n(-c3ccccc3)c2=O)ccc1N | 95.7 |
| Oc1ccc(/C=N/N=C/c2ccc(O)cc2)cc1 | 102 |
| COc1cccc(OC)c1OCCCCN1CCCC1 | 102 |
| Cc1cccn2c(NCc3ccc4c(c3)OCO4)c(-c3ccc(O)cc3)nc12 | 98.5 |
| C/C(CC(=O)Nc1ccc(N(C)C)cc1)=N\NC(=O)c1ccc([N+](=O)[O-])cc1Cl | 103 |
| Cc1cc(/C=C(\C#N)C(=O)N2CCCCC2)cc(C)c1O | 94.2 |
| COc1ccc(N2C(=O)CC(Nc3ccc(N4CCOCC4)cc3)C2=O)c(OC)c1 (configuration not stated) | 106 |
| CN1C=CC(=CC=C2C=CC(=O)C=C2)C=C1 | 93.8 |
| COc1cc(/C=C/C(=O)OC(C)C(=O)Nc2c(C)n(C)n(-c3ccccc3)c2=O)ccc1O (configuration not stated) | 99.9 |
| COc1cc(/C=N/NC(=O)c2nnn(-c3nonc3N)c2C(C)C)ccc1O | 96.8 |

| Compound | viability [%] |
| --- | --- |
| CCN1CCN(CCOc2ccc(Br)cc2C)CC1 | 95.3 |
| COc1ccc(-c2cn[nH]c2-c2ccc(O)cc2O)cc1 | 101 |
| COc1ccccc1-c1cn[nH]c1-c1ccc(O)cc1O | 104 |
| CN1CCN(Cc2coc3c(Cl)cc(Cl)cc3c2=O)CC1 | 101 |
| CN1C(=O)C2C(c3ccc(N(C)C)cc3)=NN(Cc3ccccc3)C2C1=O (configuration not stated) | 97 |
| CC(C(=O)Nc1ccc2c(c1)OCO2)N1CCN(C)CC1 (configuration not stated) | 101 |
| CCN(CC)CCn1c2ccccc2c(=O)c2c(O)ccc(O)c21 | 93 |
| CCN(CC)CCCNCC(=O)Nc1cc(C)on1 | 105 |
| COc1ccc(-n2c(=O)c3c4c(sc3n3c(=S)[nH]nc23)CCCC4)cc1 | 96.4 |
| c1cc2c(cc1CNc1ccc(N3CCOCC3)cc1)OCO2 | 99.3 |
| COc1cc(/C=N/n2c(C3CCCCC3)n[nH]c2=S)ccc1O | 89.1 |
| CN1CCN(/N=C/c2nc(-c3ccc(Cl)cc3)n3ccccc23)CC1 | 98.7 |
| Oc1ccc(N2CCN(C(c3cccs3)c3nnnn3CCc3ccccc3)CC2)cc1 (configuration not stated) | 107 |
| Cc1ccc(NC(=O)CCC(=O)N/N=C/c2ccc(O)cc2)cc1 | 102 |
| Cn1cccc1CC(=O)N/N=C/C=C/c1ccco1 | 102 |
| Cc1ccc(Nc2n[nH]c(=S)s2)c(C)c1 | 96.7 |
| O=C(CNC1CC1)Nc1cc(C(F)(F)F)ccc1Cl | 90.3 |
| CCC1=NN2C(=N)/C(=C\c3ccc(SCc4ccco4)o3)C(=O)N=C2S1 | 97.1 |
| CCOc1cc(/C=N/NC(=O)c2ccccc2OCc2ccc(F)cc2)ccc1O | 82.5 |
| O=C(COc1ccccc1[N+](=O)[O-])N/N=C/c1ccc(O)cc1 | 106 |
| O=C(N/N=C/c1ccc(O)c(O)c1)c1cccc(S(=O)(=O)N2CCCCC2)c1 | 91.9 |
| CCOC(=O)Nc1ccc(OC(=O)Oc2ccc(NC(=O)OCC)cc2)cc1 | 103 |
| CC(=O)Nc1ccc(OC(=O)c2cc3ccccc3oc2=O)cc1 | 112 |

| Compound | viability [%] |
| --- | --- |
| C=CCc1cc(C=Nc2ccc(N3CCOCC3)cc2)cc(OCC)c1O | 103 |
| CCc1nnc(N/N=C/c2c(C)[nH]c3ccccc23)n1N | 88.7 |
| CCN1CCN(C(C)C(=O)NC2CCCCC2)CC1 (configuration not stated) | 100 |
| C/C(=N/Nc1ccc(C(=O)O)cc1)c1ccc2c(c1)Nc1ccccc1S2 | 103 |
| C/C(=N\NC(=O)c1ccccc1F)c1ccc2c(c1)Nc1ccccc1S2 | 87.5 |
| N#CC1=C(S)N(c2ccccc2)C2(CCCCC2)NC1=O | 96.7 |
| CC1(C)O[C@@H]2[C@H](O1)[C@@H](COS(=O)(=O)O)O[C@H]2n1c(=S)[nH]c2c(=O)[nH]c(N)nc21 | 97.4 |
| Cc1c(N(C)C)nc2ccccc2c1N | 105 |
| O=C(O)CC1SC(=Nc2ccc(O)cc2)NC1=O (configuration not stated) | 99 |
| COc1cc(/C=N/NC2=NCCCCC2)ccc1O | 106 |
| S=c1[nH]nc(Nc2ccccc2Cl)s1 | 93.5 |
| COc1cc(/C=C2\SC(=Nc3ccc(Cl)c(C(=O)O)c3)NC2=O)c(Br)c(Br)c1O | 104 |
| O=C1NC(=NCc2ccccc2)S/C1=C/c1ccc(O)cc1 | 100 |
| O=C1NC(=S)S/C1=C\C=C\c1ccc([N+](=O)[O-])o1 | 80.3 |
| Cc1cc(/C=C2\SC(=S)NC2=O)c(C)[nH]1 | 89.5 |
| CCOC(=O)C1CCN(Cc2cccc(Oc3ccccc3)c2)CC1 | 94.7 |
| COc1cc(/C=N/NC(=O)c2cn(-c3cccc(C)n3)cn2)ccc1O | 102 |
| COc1cc([C@H]2OC[C@H]3[C@@H]2CO[C@H]3c2ccc(O)c(OC)c2)ccc1O | 91.9 |
| O=C(CN1CCN(c2ccc(O)cc2)CC1)N(C1CC1)C1CCS(=O)(=O)C1 (configuration not stated) | 104 |
| N#C/C(=C/c1ccc(O)c(O)c1)C(=O)NCc1ccc(Cl)cc1 | 80.4 |
| C=CCc1ccc(OCCOCCNCCCC)c(OC)c1 | 97.1 |
| COc1ccc(CNCC(=O)Nc2cc(OC)cc(OC)c2)cc1 | 98 |
| COc1ccc(NC2CCCN(C(=O)c3ccc4[nH]c(C)c(C)c4c3)C2)cc1 (configuration not stated) | 99 |

| Compound | viability [%] |
| --- | --- |
| Cc1ccc(NC(=O)CCC(=O)N/N=C/c2ccc(O)cc2O)cc1 | 108 |
| C=CCc1cccc(C=Nc2cc(Br)ccc2O)c1O | 86.5 |
| Cc1cccc(C=Nc2ccc3c4c(cccc24)CC3)c1O | 106 |
| Cc1ccc(O)c(N=Cc2cc(Cc3ccccc3)cc([N+](=O)[O-])c2O)c1 | 96.8 |
| Cc1ccc(O)c(N=Cc2sc3ccccc3c2Cl)c1 | 91.1 |
| O=C(CN1CCN(c2ccccn2)CC1)Nc1ccc(F)cc1 | 89.7 |
| CCOc1cc(C=NNC(=O)c2cccc(S(=O)(=O)N3CCCC3)c2)ccc1O | 91.9 |
| COCCCNC(=O)/C(C#N)=C/c1c(N2CCN(c3ccc(OC)cc3)CC2)nc2c(C)cccn2c1=O | 89.9 |
| O=C(c1ccco1)N1CCN(Cc2cccc([N+](=O)[O-])c2)CC1 | 106 |
| COc1cc(OC)c(OC)cc1/C=N/N(C)c1ccccc1 | 109 |
| COc1cc(/C=N/N(C)c2ccccc2)ccc1O | 83 |
| COc1ccc(Cn2c(O)c(/C=N/NC(=O)c3cccnc3)c3ccccc3c2=O)cc1 | 111 |
| CCOC(=O)c1[nH]c2ccccc2c1NC(=S)Nc1ccccc1C | 106 |
| CCN(CC)S(=O)(=O)c1ccc(C)c(NC(=O)CN2CCN(C)CC2)c1 | 100 |
| Oc1ccc(/C=N/Nc2cc(N3CCOCC3)nc(N3CCOCC3)n2)cc1 | 92.5 |
| Oc1ccc(/C=N/Nc2cccc(Cl)n2)c(O)c1 | 91.5 |
| Oc1ccc(/C=N/Nc2nc(N3CCCC3)nc(N3CCCC3)n2)cc1O | 102 |
| Cc1nc(Cl)cc(N/N=C/c2ccc(O)cc2O)n1 | 100 |
| CCOc1cc(/C=N/n2cnnc2)ccc1O | 99.9 |
| CC1CCC/C(=C\Nc2ccc(O)cc2)C1=O (configuration not stated) | 106 |
| CCOCCCNC(=O)CN1CCN(c2ccc(F)cc2)CC1 | 96.4 |
| O=C(NN=Cc1ccc(O)cc1)c1ccccc1NS(=O)(=O)c1cccs1 | 93.7 |
| CC(C)=C(NC(=O)c1ccccc1)C(=O)N/N=C/c1ccc(O)cc1 | 104 |

| Compound | viability [%] |
| --- | --- |
| C=CCc1cc(Cl)ccc1OCCNCCN1CCOCC1 | 101 |
| CCCS(=O)(=O)N1CCN(C2Cc3ccccc3C2)CC1 | 106 |
| C=CCOC(=O)c1cc(-c2ccc(/C=C3\C(=O)NC(=O)C(C#N)=C3C)o2)ccc1Cl | 85.3 |
| CCN1CCN(CC(=O)Nc2cc(C(F)(F)F)ccc2OCCOC)CC1 | 99.1 |
| COCCNC(=O)Cn1cc(/C=N/NC(=O)c2ccc(Oc3ccc(O)cc3)cc2)c2ccccc21 | 104 |
| CCOc1cc(/C=N/n2c(C)nnc2C)ccc1O | 101 |
| CCOc1cc(-c2nc3ccccc3s2)ccc1O | 87.2 |
| NCC[C@H](O)C(=O)N[C@@H]1C[C@H](N)[C@@H](O[C@H]2O[C@H](CN)[C@@H](O)[C@H](O)[C@H]2O)[C@H](O)[C@H]1O[C@H]1O[C@H](CO)[C@@H](O)[C@H](N)[C@H]1O | 104 |
| CSCc1ccc(C(=O)N2CCCC(Nc3ccc4c(c3)OCCO4)C2)o1 (configuration not stated) | 100 |
| Cc1ccccc1N1C(S)=C(C#N)C(=O)NC12CCCCC2 | 103 |
| C/C(=N\Nc1cccc2cccnc12)c1ccc[nH]1 | 96.6 |
| COc1ccc(CN2CCN(Cc3ccco3)CC2)cc1OC | 93.6 |
| O=C1C(=Cc2ccco2)CCC1=Cc1ccco1 | 99.7 |
| CCN(CC)c1ccc(NC(=O)CCN2C(=O)c3ccccc3S2(=O)=O)c(C)c1 | 105 |
| Nc1cc(C(F)(F)F)ccc1N1CCOCC1 | 96.6 |
| CCc1ccccc1NC(=S)NCC1CCN(c2ccc(OC)cc2)C1 (configuration not stated) | 95 |
| Nc1ccc2c(c1)[nH]c(=O)c1cc(N)ccc12 | 93.6 |
| Nc1ccc2nc(Cc3ccccc3)[nH]c2c1 | 115 |
| O=C(c1ccc(Cl)c(S(=O)(=O)N2CCCCCC2)c1)N1CCN(c2ccc(O)cc2)CC1 | 87 |
| CCN(CC)S(=O)(=O)c1ccc(N/N=C/c2ccc(O)cc2)nc1 | 95.9 |
